Test results as given in PubChem BioAssay (NCI).
Several values for one entry are separate records, joined by “and”; a condition that tells them apart may be missing. Equal values may be shown once. About 83,000 compounds went through this panel and 20% of them were active in at least one assay; those are over-represented in the sample as a whole.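 Negative percent growth values reflect cell death: -40 means 40% of the cells present at the start died, and -100 means all died.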 More than one record can exist for a structure, and the calls need not agree. Activity calls are given as the source filed them. Rule for the calls: active = growth percent below 10; inactive = the rest.

The compounds below were run on HL-60(TB) leukemia (assay: NCI-60 one-dose screen, 48 h (100 = growth as untreated, 0 = no growth, -100 = all killed)). Settings: 10 µM unless noted.
With OC(c1cc(-c2ccc(C(F)(F)F)cc2)nc(C(F)(F)F)c1)C1CCCCN1 (centres undefined) the growth was -47.6% (active) and -72.8% (active) and 36.6% (inactive).
For COc1cc(CNC(=O)/C=C/C=C/c2ccc3c(c2)OCO3)ccc1OCc1cn(-c2ccc(C)c(C)c2)nn1, the growth was 84.4% (inactive).
With Cc1[nH]c2ccccc2c(=O)c1CC=C(Cl)Cl the growth was 57.5% (inactive).
In the case of COc1cc(-n2nc(C(=O)Nc3ccc(C(=O)O)cc3)nc2-c2ccccc2)cc(OC)c1OC, the growth is reported as 103% (inactive).
